Assay [1] is described as follows: NCI Yeast Anticancer Drug Screen. Data for the rad50 strain (AID 155).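 Further: 0% = growth of vehicle-only cultures of the same strain.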 As to conditions: S. cerevisiae rad50 strain growth inhibition; at 50.0 µM; stronger effect = higher value. The method in brief:
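Growth of the mutant yeast was measured after compound exposure and referenced to vehicle-treated cultures.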

Assay [2] in a line: NCI Yeast Anticancer Drug Screen. Data for the mec2-1 strain (AID 157). To be noted: S. cerevisiae mec2-1 strain, at 50.0 µM, stronger effect = higher value. The method in brief: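 mec2-1 yeast strain, carrying an alteration in DNA damage repair or cell cycle control, was exposed to compounds; growth inhibition was measured relative to vehicle-treated controls.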
A short description of assay [3]: NCI Yeast Anticancer Drug Screen. Data for the sgs1 mgt1 strain (AID 161).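 Further: 0% = growth of cultures given vehicle only.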 To be noted: S. cerevisiae sgs1 mgt1 strain, at 50.0 µM, stronger effect = higher value. The method in brief:
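Percent growth inhibition was derived by comparing compound-exposed mutant yeast with vehicle-exposed cultures. The strain carries alterations in DNA damage repair.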

The nature of assay [4]: NCI Yeast Anticancer Drug Screen. Data for the cln2 rad14 strain (AID 165).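 Further: 0% = growth equal to vehicle treated cultures.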 To be noted: S. cerevisiae cln2 rad14 strain, at 50.0 µM, stronger effect = higher value. An outline of the steps: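 Yeast carrying cln2 and rad14 alterations (cell cycle control and DNA damage repair) were exposed to compounds. Growth inhibition was measured against vehicle-treated controls.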
Assay [5] is described as follows: NCI Yeast Anticancer Drug Screen. Data for the bub3 strain (AID 167). To be noted: S. cerevisiae bub3 mutant strain, at 50.0 µM, stronger effect = higher value. An outline of the steps: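 Whole-cell yeast assay. The mutant strain was incubated with compounds, and growth inhibition was determined by comparison with vehicle-treated cells.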
The nature of assay [6]: NCI Yeast Anticancer Drug Screen. Data for the mlh1 rad18 strain (AID 175). As to conditions: S. cerevisiae mlh1 rad18 strain growth inhibition; at 50.0 µM; stronger effect = higher value. An outline of the steps:
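Growth inhibition of the yeast strain was measured after compound exposure and expressed relative to vehicle-treated controls. The strain carries defined defects in DNA damage repair.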

This is part of a sample that, as a whole, favours compounds with a hit. Of some 79,000 tested, about 15% had one in any assay. A number with no mark means an inactive call. The source made the active and inactive calls. No stated cut-off is given here; in the data, active means growth inhibition above about 70%; inactive means the rest.

For the compound `N=c1nccnn1O`, the growth inhibition in assay [1] was 6.45%; in assay [2], 13.2%; in assay [3], -8.2%; in assay [4], 10.4%; in assay [5], -6.5%; in assay [6], 3.95%.
For `COc1cc(CO)c(CO)cc1OC`, the growth inhibition was -5.05% in assay [1]; -3.2% in assay [2]; -5.65% in assay [3]; -10.8% in assay [4]; 4% in assay [5]; -8.95% in assay [6].
For `c1csc(CNc2cccc3ccccc23)c1`, the growth inhibition is 54.5% in assay [1]; 25% in assay [2]; 31.6% in assay [3]; -22.1% in assay [4]; 13.6% in assay [5]; 28% in assay [6].
With `CCCCCCCC(C)(O)C#CC(C)(O)CCCCCCC` (configuration not stated), the growth inhibition is 4.35% in assay [1]; -4.15% in assay [2]; 4.85% in assay [3]; -20.6% in assay [4]; 5.05% in assay [5]; 13.3% in assay [6].
For `CC(=O)N(CCC(C)C)c1ccccc1`, the growth inhibition in assay [1] was 10.6%; in assay [2] it was 11.6%; in assay [3] it was -0.75%; in assay [4] it was -43.9%; in assay [5] it was -6.45%; in assay [6], -6.85%.
`CN=c1ss/c(=N\C(=S)N(C)C)n1C`: the growth inhibition in assay [1] was -0.2%; in assay [2] it was -10.5%; in assay [3] it was -21.6%; in assay [4], 28%; in assay [5] it was -11.5%; in assay [6], 6.8%.
`S=c1nc(-c2ccnc(-c3nc(=S)[nH][nH]3)c2)[nH][nH]1`: the growth inhibition in assay [1] was -18.4%; in assay [2] it was -18.4%; in assay [3], -18.8%; in assay [4], 43.7%; in assay [5], -9.75%; in assay [6], -43.7%.
`N#CC(Cc1ccccc1)C(=O)O` (configuration not stated): the growth inhibition in assay [1] was 2.05%; in assay [2], 0.5%; in assay [3], -5.35%; in assay [4] it was 2%; in assay [5], 1.4%; in assay [6], 0.8%.
In the case of `O=C(Oc1c([N+](=O)[O-])cc(-c2ccccc2)cc1[N+](=O)[O-])c1ccccc1`, the growth inhibition in assay [1] was 22.7%; in assay [2], 18.1%; in assay [3], 9.05%; in assay [4], 13.1%; in assay [5], 20.1%; in assay [6], 35.6%.
Regarding `COC1=C(O)C(=O)C(OC)=C(O)C1=O`, the growth inhibition is -19.5% in assay [1]; -8.65% in assay [2]; -13.5% in assay [3]; -1.4% in assay [4]; 9.75% in assay [5]; -19.6% in assay [6].
For `CCCCc1c2c(nc3c1CCC/C3=C\c1ccccc1)/C(=C/c1ccccc1)CCC2`, the growth inhibition in assay [1] is -5.05%; in assay [2] it was 16.9%; in assay [3] it was -1.3%; in assay [4], 9.7%; in assay [5], -0.55%; in assay [6], 22.3%.
For `C(#CC[P+](c1ccccc1)(c1ccccc1)c1ccccc1)C[P+](c1ccccc1)(c1ccccc1)c1ccccc1`, the growth inhibition is -24.1% in assay [1]; -16.4% in assay [2]; 0.2% in assay [3]; 3.55% in assay [4]; -5.4% in assay [5]; -10.4% in assay [6].
With `Cc1nn(C(=O)c2ccc(Cl)cc2)c2c1C(c1ccccc1O)SC(N)=N2` (configuration not stated), the growth inhibition in assay [1] was -29.9%; in assay [2] it was -47.1%; in assay [3], -30.1%; in assay [4] it was -1.45%; in assay [5] it was -11.5%; in assay [6], -25.1%.
For `CCCc1c(C)[nH]c2ccccc12`, the growth inhibition in assay [1] is 15.1%; in assay [2], -33.3%; in assay [3], 5.7%; in assay [4] it was 24.8%; in assay [5], -16.9%; in assay [6], 9%.
With `O=C(O)c1ccc(O)cn1`, the growth inhibition is -4.8% in assay [1]; -7.05% in assay [2]; 2.55% in assay [3]; 6.7% in assay [4]; 3.3% in assay [5]; 2.55% in assay [6].
Regarding `O=C(C(=Cc1ccc(F)cc1)C(=O)c1ccccc1)c1ccccc1`, the growth inhibition was 1.75% in assay [1]; 6.2% in assay [2]; -12% in assay [3]; 5.95% in assay [4]; 3.35% in assay [5]; 26.6% in assay [6].
As for `Cc1c(Br)c(C)[n+]([O-])n1O`, the growth inhibition is 4% in assay [1]; 8.75% in assay [2]; 5.05% in assay [3]; -17% in assay [4]; 26.4% in assay [5]; 0.2% in assay [6].
As for `Cc1ccc([N+](=O)[O-])cc1NC(=O)C(=O)C1CCC2=C(Sc3ccccc3N2)C1=O` (configuration not stated), the growth inhibition in assay [1] was 0.5%; in assay [2] it was -16.9%; in assay [3], -9.45%; in assay [4], -17.9%; in assay [5], -0.4%; in assay [6], -5.85%.
Consider `CCN1CCCC(Nc2nc(Nc3cc(Cl)cc(Cl)c3)nc3ccc(Cl)cc23)C1` (configuration not stated), for which the growth inhibition is 97.3% (active) in assay [1]; 97.1% (active) in assay [2]; 97.5% (active) in assay [3]; 95.5% (active) in assay [4]; 96.8% (active) in assay [5]; 95.8% (active) in assay [6].
As to `CCN(CC)C(=O)CN`, the growth inhibition in assay [1] was 8.9%; in assay [2] it was 0.6%; in assay [3], 9.1%; in assay [4], -3.05%; in assay [5], 3.3%; in assay [6] it was -8.15%.
Take `Clc1ccc(-c2ncc(-c3ccccc3)o2)cc1`: the growth inhibition in assay [1] was 20.8%; in assay [2], -13.7%; in assay [3], -6.75%; in assay [4], 4.2%; in assay [5], 33.6%; in assay [6] it was -9.9%.
Turning to `CC1(C)CC2C(C1=O)C1(C)CCCC2(C)C1=O` (configuration not stated), the growth inhibition was -11.8% in assay [1]; -7.1% in assay [2]; -26.6% in assay [3]; -14.8% in assay [4]; 3% in assay [5]; -46.5% in assay [6].

Source of the values: PubChem BioAssay (NCI).
